One assay deals with ADCK5. The settings on record: read-out: apparent Kd; compound concentrations:100 nM and 1000 nM (sheet 'Lestaurtinib' of Supplementary Table 1),run:Lestaurtinib_02443_R1,Plate:MR009; n = 1.
Another assay relates to BMPR1B. The conditions noted are these: read-out: apparent Kd; compound concentrations:100 nM and 1000 nM (sheet 'Lestaurtinib' of Supplementary Table 1),run:Lestaurtinib_02496_R2,Plate:MR013; n = 1.
Another assay has as its system CSNK2A1;CSNK2A3. The conditions noted are these: read-out: apparent Kd; compound concentrations:100 nM and 1000 nM (sheet 'Lestaurtinib' of Supplementary Table 1),run:Lestaurtinib_02422_R1,Plate:MR006; n = 1.
Another assay concerns DAPK3. The settings on record: read-out: apparent Kd; compound concentrations:100 nM and 1000 nM (sheet 'Lestaurtinib' of Supplementary Table 1),run:Lestaurtinib_02443_R1,Plate:MR009; n = 1.
The next assay deals with GRK6. The settings on record: read-out: apparent Kd; compound concentrations:100 nM and 1000 nM (sheet 'Lestaurtinib' of Supplementary Table 1),run:Lestaurtinib_02339_R2,Plate:MR001; n = 1.
A further assay has as its system HCK. The settings on record: read-out: apparent Kd; compound concentrations:100 nM and 1000 nM (sheet 'Lestaurtinib' of Supplementary Table 1),run:Lestaurtinib_02422_R1,Plate:MR006; n = 1.
The test system of another assay is HSP90B1. The settings on record: read-out: apparent Kd; compound concentrations:100 nM and 1000 nM (sheet 'Lestaurtinib' of Supplementary Table 1),run:Lestaurtinib_02606_R3,Plate:MR019; n = 1.
The next assay has as its system MAP4K3. The settings on record: read-out: apparent Kd; compound concentrations:100 nM and 1000 nM (sheet 'Lestaurtinib' of Supplementary Table 1),run:Lestaurtinib_03172_R3,Plate:MR031; n = 1.
The test system of the next assay is MAPK14. The settings on record: read-out: apparent Kd; compound concentrations:100 nM and 1000 nM (sheet 'Lestaurtinib' of Supplementary Table 1),run:Lestaurtinib_02422_R1,Plate:MR006; n = 1.
The test system of a further assay is MERTK. The conditions noted are these: read-out: apparent Kd; compound concentrations:100 nM and 1000 nM (sheet 'Lestaurtinib' of Supplementary Table 1),run:Lestaurtinib_02766_R2,Plate:MR027; n = 1.
A further assay has as its system MET. The conditions noted are these: read-out: apparent Kd; compound concentrations:100 nM and 1000 nM (sheet 'Lestaurtinib' of Supplementary Table 1),run:Lestaurtinib_02724_R1,Plate:MR021; n = 1.
The subject of another assay is PRKACG. The conditions noted are these: read-out: apparent Kd; compound concentrations:100 nM and 1000 nM (sheet 'Lestaurtinib' of Supplementary Table 1),run:Lestaurtinib_02422_R1,Plate:MR006; n = 1.
The next assay relates to PRKAR2A. The conditions noted are these: read-out: apparent Kd; compound concentrations:100 nM and 1000 nM (sheet 'Lestaurtinib' of Supplementary Table 1),run:Lestaurtinib_02364_R2,Plate:MR002; n = 1.
For the next assay, the system named is PRKDC. The settings on record: read-out: apparent Kd; compound concentrations:100 nM and 1000 nM (sheet 'Lestaurtinib' of Supplementary Table 1),run:Lestaurtinib_02422_R1,Plate:MR006; n = 1.
A further assay concerns RPS6KB1. The conditions noted are these: read-out: apparent Kd; compound concentrations:100 nM and 1000 nM (sheet 'Lestaurtinib' of Supplementary Table 1),run:Lestaurtinib_02766_R3,Plate:MR027; n = 1.
A further assay concerns RIPK3. On the set-up: species or system human, MV4-11 + K-562 + COLO205 + SK-N-BE2 + OVCAR-8. The settings on record: read-out: apparent Kd; compound concentrations: 100 nM and 1000 nM (sheet 'Samples'), CATDS: 0.41855483652365999; n = 1.
The subject of another assay is STK10. On the set-up: species or system human, MV4-11 + K-562 + COLO205 + SK-N-BE2 + OVCAR-8. The conditions noted are these: read-out: apparent Kd; compound concentrations: 100 nM and 1000 nM (sheet 'Samples'), CATDS: 0.394091035560725; n = 1.
The next assay has as its system RAB5C. On the set-up: species or system human, MV4-11 + K-562 + COLO205 + SK-N-BE2 + OVCAR-8. The conditions noted are these: read-out: apparent Kd; compound concentrations: 100 nM and 1000 nM (sheet 'Samples'), CATDS: 1; n = 1.

Lestaurtinib: the potency estimated from few doses in the assay with ADCK5 was 2240 nM; in the assay on BMPR1B, 737 nM; with CSNK2A1;CSNK2A3 it was 1810 nM; in the assay with DAPK3, 1580 nM; in the assay on GRK6, 2090 nM; in the assay on HCK, 1300 nM. Further, the potency estimated from few doses was 979 nM with HSP90B1; 2110 nM in the assay on MAP4K3; 1150 nM in the assay on MAPK14; 1410 nM with MERTK; 2150 nM with MET; 769 nM with PRKACG. The figures for the potency estimated from few doses with PRKAR2A, with PRKDC and in the assay with RPS6KB1 were 979 nM, 1210 nM and 1570 nM, respectively.

Turning to `c1ccc(Oc2ccc(Nc3ccnc4ccc(-c5ccccn5)cc34)cc2)cc1` [GW407034X], in the assay on RIPK3, the potency estimated from few doses was 429 nM.

Turning to `COc1cc2ncn(-c3cc(OCC4CCCO4)c(C(N)=O)s3)c2cc1OC` (stereo not drawn) [GSK204607A], the potency estimated from few doses with STK10 is 614 nM.

`Fc1ccc(-c2c(-c3ccncc3)n(CCN3CCOCC3)c3cccnc23)cc1` [RO1154507-000]: the potency estimated from few doses in the assay on RAB5C was 223 nM.

The values above are taken from article PMC11062922 (Nature Chemical Biology, 2023).
